We go through 14 molecules from PubChem BioAssay.

Calls of active or inactive are those of the source.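 Rule for the calls: active = visually confirmed hit in the image check and inhibition above 20%; inconclusive = visually confirmed hit but inhibition not above 20%; inactive = no visual hit in the image check.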

A word on the inhibition: it is the relative decrease from the control value, in per cent.

This assay is described as follows: endothelial E-selectin expression blockers – imaging, HUVEC, immunofluorescence, MLSMR starter and 10KST1 sets, primary screen (AID 487).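 For inhibition: signal is fraction of cell area covered by stained E-selectin grains.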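 For nuclei count: 100% = median nuclei count of all wells on the same plate.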 Conditions: HUVEC TNFalpha-induced E-selectin immunofluorescence imaging, at 2 µM; inhibition: stronger effect = higher value; nuclei count: measured here: cell number, toxicity.
Regarding `N#CCCN1CCN(S(=O)(=O)c2ccc(S(=O)(=O)NC3CCCCC3)cc2)CC1`, the inhibition is -47.2% (inactive) and the nuclei count amounted to 115%.
The matching figures for `CCCN(CCC)C(=O)c1c(C)[nH]c(C(=O)OCC)c1C`: -78.7% (inactive) and 106%.
As to `c1ccc2c(c1)CC(N1CCCCC1)c1ccccc1N2` (stereo not drawn), the nuclei count was 83.5% and the inhibition is -26.5% (inactive).
On to `CCOC(=O)N1CCN(C(=O)CSc2nnc(Cc3ccccc3)o2)CC1`, for which the inhibition is -53.8% (inactive) and the nuclei count is 102%.
The matching figures for `COc1ccc(CCNS(=O)(=O)c2ccc3oc(C(=O)O)c(C)c3c2)cc1OC`: -32% (inactive) and 114%.
The like results for `Cc1cc(NC(=O)CSc2nc3c(c(=O)n2Cc2ccccc2)SC(C)C3)no1` (stereo not drawn) were, in that order, 15.8% (inactive) and 86.8%.
The matching figures for `c1ccc(OCc2nc(-c3ccccc3)no2)cc1`: -72.6% (inactive) and 91.1%.
In the case of `CC1CCN(C(=O)CCNS(=O)(=O)c2ccccc2)CC1`, the inhibition was -149% (inactive) and the nuclei count was determined as 142%.
Take `COc1ccccc1Oc1coc2c(CN3CCN(C)CC3)c(O)ccc2c1=O`: the inhibition is -12.9% (inactive) and the nuclei count worked out at 89.1%.
For `CCS(=O)(=O)N1CCCC(C(=O)NCc2ccccc2Cl)C1` (stereo not drawn), the inhibition was -15.6% (inactive) and the nuclei count was found to be 112%.
As to `Cc1ccc(NC(=O)c2ccco2)c(NC(=O)c2cccs2)c1`, the inhibition is -119% (inactive) and the nuclei count amounted to 111%.
On to `Cc1cccc(-n2nc3c(c2NC(=O)CCC2CCCCC2)CS(=O)C3)c1C` (stereo not drawn), for which the inhibition was -27.4% (inactive) and the nuclei count came out at 110%.
On to `Cc1nc(N)c(C#N)c(-c2cccnc2)c1C`, for which the inhibition was -16.2% (inactive) and the nuclei count worked out at 88.9%.
In the case of `COc1ccc(N2CCN(C(=O)C(C)(C)Oc3ccc(Cl)cc3)CC2)cc1`, the nuclei count amounted to 111% and the inhibition is 0% (inactive).
